Bioassay records deposited in PubChem by several laboratories.
In the library only some 1.9% were active in any assay of this set; here they are far more common.
Cardio protect: myocardial damage modulation in H9c2 cells | H9c2 cardiomyocytes, H2O2 injury protection, ATPLite, 2 h | protection from H2O2 cell death, % at 20 µM | 360,000 tested, 0.63% active;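 active = compounds giving at least 50% protection of heart cells from peroxide-induced death in the single-dose screen, raw or plate-pattern-corrected value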;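 also: 0% = DMSO wells with peroxide and 100% = DMSO wells without peroxide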
PP5 inh: blocks human protein phosphatase 5 activity; inhibition, % at 6.7 µM; purified PP5c, OMFP substrate fluorescence; 320,000 tested, 0.18% active; P53041;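 active = inhibition above the campaign's mean inhibition across all tested compounds plus 3 SD, cut at about 9.5% in these data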;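 also: 0% = DMSO only and 100% = 100 µM cantharidin control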
PP1 counter: counter-screen for PP5 inhibitors: inhibitors of human PP1-alpha; P62136; purified PP1alpha, OMFP fluorescence; inhibition, % at 6.7 µM; 320,000 tested, 0.9% active; AID 2235;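 active = inhibition above the mean inhibition of all tested compounds plus 3 SD, computed separately for each screening campaign, cut at about 15% in these data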
Target sequence (P62136 whole entry, looked up): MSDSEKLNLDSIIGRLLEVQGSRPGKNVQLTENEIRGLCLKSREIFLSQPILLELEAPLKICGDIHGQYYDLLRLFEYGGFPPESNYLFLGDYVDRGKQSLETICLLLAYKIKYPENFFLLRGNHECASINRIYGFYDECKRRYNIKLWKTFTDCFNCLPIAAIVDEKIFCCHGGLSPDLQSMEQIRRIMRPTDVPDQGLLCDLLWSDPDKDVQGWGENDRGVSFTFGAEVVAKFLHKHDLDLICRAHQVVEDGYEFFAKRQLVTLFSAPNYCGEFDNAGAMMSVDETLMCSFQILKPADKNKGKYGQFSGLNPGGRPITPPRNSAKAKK
ATG4B inh: ATG4B (human) cysteine protease inhibition. Q9Y4P1. ATG4B cleavage of LC3-PLA2, NBD-HPC fluorescence, 1 h. inhibition, % at 8.33 µM. 340,000 tested, 0.51% active; in the data active = inhibition above about 40%
PP1 inh confirm: confirmation of human PP1 phosphatase inhibitors; inhibition, % at 6.7 µM; 1,900 tested, 52% active; purified PP1alpha, OMFP substrate fluorescence; AID 2358; shares compounds with PP1 counter;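 active = mean PP1 inhibition above a set limit taken from the earlier primary screen, cut at about 15% in these data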
PP5 inh counter: inhibits human PP5 phosphatase in PP1 counter-screen. shares compounds with PP1 counter. purified PP5c, OMFP fluorescence. inhibition, % at 6.7 µM. 1,900 tested, 4% active. AID 2360;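 active = mean PP5 inhibition over triplicate wells above about 9.5% taken from the earlier PP1 screen, limit read from the data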
Active calls of the source: *; · = no result shown.

SMILES	Cardio protect	PP5 inh	PP1 counter	ATG4B inh	PP1 inh confirm	PP5 inh counter
COc1ccc(C2/C(=C(/O)c3ccc(C)cc3)C(=O)C(=O)N2c2ccccn2)cc1OC (centres undefined)	5.5	-1.0	3.8	-10.5	·	·
O=C(Cn1cnc2sc(-c3ccccc3)cc2c1=O)NCc1ccco1	1.1	0.1	21.5*	10.2	19.1*	1.6
CC(=O)Nc1ccc(-c2ccnc3c2CC(C(=O)Nc2cccc(C(F)(F)F)c2)O3)cc1 (centres undefined)	6.7	·	·	·	·	·
Cc1ccc(C)c(N2CCN(C(=O)Nc3ccc4c(c3)N(C)C(=O)CS4)CC2)c1	-6.1	5.0	5.5	-10.6	·	·
O=C(NCC1CCCCC1)c1cccc(-c2ccc(O)cc2)c1	-8.3	-1.8	18.3*	16.5	-2.0	0.3
CN(C)c1ccc(C(O)P(=O)(OCc2ccccc2)c2ccc(N(C)C)cc2)cc1 (centres undefined)	4.1	2.1	-1.6	-3.4	·	·
Clc1ccc2c(N/N=C/c3cccnc3)ccnc2c1	-19.2	3.7	2.3	-4.0	·	·
COc1cccc(C(C)NC(=O)Cc2cccs2)c1 (centres undefined)	4.4	-1.3	2.3	2.5	·	·
CCc1ccc(N=Nc2ccc(O)c3[nH]cnc23)cc1	-4.4	-0.1	21.3*	5.7	10.5	-0.7
Fc1ccccc1-c1ccc(/C=N/Nc2nc3ccccc3[nH]2)o1	-37.1	3.6	17.8*	-11.1	17.8*	1.1
Cc1nn(CC(=O)OC(C)C(=O)Nc2ccccc2[N+](=O)[O-])c(C)c1[N+](=O)[O-] (centres undefined)	3.5	1.2	-3.0	14.8	·	·
COc1ccc(Nc2nc3ccccc3n3cnnc23)cc1Cl	17.9	0.5	9.3	-0.8	·	·
Cc1ccc(N=Cc2cc3c(cc2[N+](=O)[O-])OCO3)cc1[N+](=O)[O-]	-2.0	4.1	4.8	4.0	·	·
Cc1cc(C(C)(C)CC(C)(C)C)ccc1OCCOCC[N+](C)(C)Cc1ccccc1	-46.9	5.5	29.9*	12.3	7.3	3.1
Cc1ccc(S(=O)(=O)N2CCN(C(=O)COC(=O)Cc3ccc(Cl)cc3)CC2)c(C)c1	-7.3	0.5	-0.6	-12.5	·	·
CCOc1cccc(C2C(C(=O)c3ccc(C)o3)=C(O)C(=O)N2c2nccs2)c1 (centres undefined)	-0.8	-0.7	21.8*	-12.8	10.9	0.5
COc1ccc2c(c1)CCC/C2=N\Nc1nc(C(=O)NN)cs1	14.3	2.2	22.4*	1.4	8.9	-3.7
Cc1ccc2sc(NNC(=O)c3cc(-c4cccs4)nc4ccccc34)nc2c1C	·	0.9	1.5	·	·	·
CCOC(=O)C1CCN(c2cc3c(cc2NC(=O)c2ccccc2F)n(C)c(=O)n3C)CC1	19.7	-0.3	-3.5	1.2	·	·
O=C(CN1C(=O)/C(=C2\SC(=S)N(CCS(=O)(=O)O)C2=O)c2ccccc21)Nc1cccc(Br)c1	-0.8	1.8	36.6*	-5.8	38.8*	-1.6
Cc1cccc(Cc2cnc(NC(=O)C3=NCCN3)s2)c1	26.2	0.9	-4.2	-1.1	·	·
O=C(NC(C(=O)N/N=C/c1c2ccccc2cc2ccccc12)c1n[nH]c(=O)c2ccccc12)c1ccccc1 (centres undefined)	33.4	4.0	18.3*	-2.4	16.6*	-1.9
O=C(CSc1nnc(-c2ccncc2)o1)Nc1cc(Cl)ccc1C(=O)O	5.9	·	·	3.5	·	·
N#Cc1ccc(-c2ccco2)nc1SCC(=O)c1ccc(Cl)cc1	-16.9	0.7	26.2*	4.3	6.8	-3.1
Cc1noc(C)c1C(=O)N1CCC1(C)C(=O)NS(=O)(=O)c1cccc(Cl)c1 (centres undefined)	-0.1	·	·	·	·	·
SMILES	Cardio protect	PP5 inh	PP1 counter	ATG4B inh	PP1 inh confirm	PP5 inh counter
CCC(=O)NC(c1ccc(C)cc1)c1cc([N+](=O)[O-])c2cccnc2c1O (centres undefined)	48.7	0.6	39.4*	11.6	12.1	12.2*
COc1cc(/C=C/c2ccc3cccc(O)c3n2)cc(Cl)c1OC	33.7	0.2	18.1*	2.9	26.4*	1.0
CCOc1ccc(NCc2nnc(SCC(=O)Nc3nc(-c4ccccc4)cs3)n2-c2ccccc2)cc1	-8.8	2.3	28.0*	5.2	14.9	-2.8
Cc1ccc(C)c(-c2nnc(NC(=O)COc3ccccc3)o2)c1	26.4	-0.3	21.8*	-0.4	20.9*	-2.4
Cc1ccc(Nc2cc(C)nc(NCc3ccccc3)n2)cc1	-36.4	4.8	17.7*	24.8	4.2	4.1
O=C(Nc1nnc(-c2ccc3c(c2)CCCC3)o1)c1ccc(Cl)cc1Cl	29.3	1.4	31.9*	16.9	26.2*	-4.1
COc1ccccc1C=C1SC(=S)NC1=O	-8.8	·	·	1.0	·	·
O=C(COC(=O)c1ccc(F)cc1Cl)NC(=O)NC1CCCC1	2.4	1.8	0.0	-1.4	·	·
CCOC(=O)c1csc(N/N=C2\CCc3ccccc32)n1	2.2	2.6	18.6*	-8.7	17.3*	-1.1
Cc1cccc(NC(=O)/C(=C/c2cccc([N+](=O)[O-])c2)NC(=O)c2cccs2)c1	0.3	-0.9	17.6*	-0.1	12.8	0.0
COc1ccc(CCNC(=O)c2cc(C(=O)c3cc(Cl)ccc3O)cn(CCc3ccc(OC)cc3)c2=O)cc1	10.5	2.4	0.7	-1.4	·	·
Cc1ccc(S(=O)(=O)N(C)C[C@H]2Oc3ccc(NC(=O)Nc4c(C)noc4C)cc3CC(=O)N([C@@H](C)CO)C[C@@H]2C)cc1	2.4	·	·	-5.6	·	·
CCSc1nc2c(cnn2-c2ccc(C)cc2)c(=O)[nH]1	3.5	-10.0	21.6*	1.5	5.8	-4.3
COc1ccc(C2C3C=CCC(c4cccc(-c5ccc(C)cc5)c4)C3C(=O)N2Cc2ccccc2)cc1Cl (centres undefined)	-8.0	-0.7	17.8*	-0.2	-0.1	-5.9
COc1ccc(C2=NN(c3ccccc3)C(c3cn(CCC(=O)O)nc3-c3ccccc3)C2)cc1 (centres undefined)	3.7	1.7	24.0*	7.1	10.3	3.1
Cc1ccc(NC(=O)c2cc(-c3ccco3)nc3ccccc23)cc1S(=O)(=O)N1CCOCC1	4.4	1.4	22.7*	-0.6	23.6*	2.6
O=C(Cc1ccccc1)Nc1ccnn1C1CCN(Cc2nccs2)CC1	0.6	-0.5	-6.9	4.5	·	·
CC(=O)Nc1ccc(NC(=O)C(C)OC(=O)[C@@H]2CCCN2C(=O)c2cccs2)cc1 (some centres undefined)	-3.3	·	·	-5.8	·	·
CCOc1ccc(N=Cc2c(C)[nH]n(-c3nc4ccccc4[nH]3)c2=O)cc1	-13.7	1.8	22.9*	-12.1	13.6	0.9
COc1ccccc1CCC(=O)OCC(=O)c1c(N)n(CC(C)C)c(=O)n(C)c1=O	-13.5	2.9	82.8*	1.3	-5.1	0.1
COc1ccc(OC)c(NC(=O)CSc2nnc(CCCO)n2-c2ccccc2)c1	-2.4	0.1	20.9*	9.2	-4.2	-2.0
